JMJD2E inh = blocks human JMJD2E demethylase activity; B2RXH2; JMJD2E catalytic domain, FDH-coupled NADH fluorescence (FDH is formaldehyde dehydrogenase); Potency, µM (highest dose often 57.1 µM), for inactives: at the highest dose activity change, negative = inhibition, usual class: inhibitors; 230,000 compounds, 1.6% hits; AID 2147; active = well fitted inhibition curve with a large enough effect, not every such curve was filed as active; inconclusive = small, poorly fitted or top-dose-only effect, or another doubt; inactive = no such curve, though single readings can be large or run the other way;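 note: potency is the fitted concentration of half-maximal effect; 0% = wells with enzyme and -100% = buffer wells without enzyme; nearly all actives have a fitted effect of over 50% in size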
JMJD2A Tudor inh = inhibitors of human JMJD2A Tudor domain | AlphaScreen JMJD2A-Tudor / H3K4me3 peptide binding | Potency, µM (doses to about 114 µM), for inactives: top-dose activity change, negative = inhibition, usual class: inhibitors | 390,000 compounds, 4.4% hits; note: potency is the fitted concentration of half-maximal effect; % is set by controls: 0 for no effect and ±100 for the full control effect; nearly all actives have a fitted effect of over 50% in size
L3MBTL1 inh = blocks human L3MBTL1; Q9Y468; AlphaScreen L3MBTL1–H3K9me1 peptide binding; Potency, µM (series often up to 57.1 µM), inactives show top-dose activity, negative = inhibition, usual class: inhibitors; 230,000 compounds, 0.66% hits; AID 485360; note: potency is the fitted concentration of half-maximal effect; % is set by controls: 0 for no effect and ±100 for the full control effect; nearly all actives have a fitted effect of over 60% in size
Target sequence (Q9Y468 whole entry, looked up): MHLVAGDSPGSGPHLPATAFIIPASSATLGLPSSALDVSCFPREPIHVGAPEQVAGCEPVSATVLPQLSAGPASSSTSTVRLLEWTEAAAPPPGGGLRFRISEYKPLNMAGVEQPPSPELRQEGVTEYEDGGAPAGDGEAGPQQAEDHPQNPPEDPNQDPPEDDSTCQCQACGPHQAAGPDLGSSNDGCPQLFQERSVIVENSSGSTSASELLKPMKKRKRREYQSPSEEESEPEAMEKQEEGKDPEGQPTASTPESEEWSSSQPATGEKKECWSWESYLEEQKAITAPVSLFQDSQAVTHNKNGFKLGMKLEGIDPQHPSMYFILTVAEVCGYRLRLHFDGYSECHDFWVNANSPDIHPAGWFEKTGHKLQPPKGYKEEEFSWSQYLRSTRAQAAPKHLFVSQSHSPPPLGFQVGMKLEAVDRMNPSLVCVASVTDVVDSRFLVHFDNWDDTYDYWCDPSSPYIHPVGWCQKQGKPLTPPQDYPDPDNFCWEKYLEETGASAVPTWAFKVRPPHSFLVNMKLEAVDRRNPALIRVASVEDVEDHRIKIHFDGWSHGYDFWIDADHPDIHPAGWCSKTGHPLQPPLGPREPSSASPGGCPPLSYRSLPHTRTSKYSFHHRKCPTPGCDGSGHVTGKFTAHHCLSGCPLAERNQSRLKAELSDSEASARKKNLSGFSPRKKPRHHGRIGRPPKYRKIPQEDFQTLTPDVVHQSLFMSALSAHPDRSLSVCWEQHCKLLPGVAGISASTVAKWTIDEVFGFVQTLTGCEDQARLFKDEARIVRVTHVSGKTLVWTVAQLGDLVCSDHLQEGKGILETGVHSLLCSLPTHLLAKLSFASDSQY
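Displacement of a biotinylated histone H3(1-15) peptide monomethylated at Lys9 (75 nM) from L3MBTL1 (50 nM) was measured by AlphaScreen after a 30 min room-temperature compound incubation; cefsulodin titration served as intraplate control.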
HP1b chromo inh = HP1-beta chromodomain-methylated histone interaction inhibition. P83916. AlphaScreen HP1-beta / biotin-H3K9me3 peptide binding. Potency, µM (doses to about 114 µM), for the others: at the highest dose activity change, negative = inhibition, hits mostly inhibitors. 390,000 compounds, 0.56% hits. AID 540317; note: potency is the fitted concentration of half-maximal effect; nearly all actives have a fitted effect of over 70% in size
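HP1-beta protein (50 nM final) preincubated 30 min at room temperature with biotinylated H3(1-18)K9me3 peptide (50 nM) in PBS pH 7.4, 0.01% Tween-20, then compound added for 30 min. AlphaScreen streptavidin donor/nickel chelate acceptor beads (10 ug/mL final), 30 min dark, luminescence read.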
BAZ2B inh = inhibitors of human BAZ2B bromodomain; Q9UIF8; AlphaScreen BAZ2B-H3K14Ac peptide displacement; Potency, µM (titrated, usually from 114 µM), without a hit: top-dose activity change, negative = inhibition, actives largely listed as inhibitors; 360,000 compounds, 4.4% hits; AID 504333; note: potency is the fitted concentration of half-maximal effect; % is set by controls: 0 for no effect and ±100 for the full control effect; nearly all actives have a fitted effect of over 60% in size
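AlphaScreen displacement: compounds (up to 110uM) incubated 30 min at room temperature with a preformed 50 nM BAZ2B/50 nM biotinylated H3K14Ac peptide complex in PBS pH 7.4 with Tween-20. Donor and acceptor beads at 10 ug/mL final added, 20 min light-protected before reading.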
PI5P4K alpha inh = blocks human PI5P4K alpha kinase activity | P48426 | PI5P4Kalpha enzyme, ADP-Glo luminescence, 60 min; hits give low values | max response, % | 330,000 compounds, 1.2% hits | AID 652105; active = max response of -50% or lower; inconclusive = between -30% and -50%; inactive = -30% or higher; note: value at the top dose of about 77 µM; % is set by controls: 0 for no effect and ±100 for the full control effect
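Single end-point luminescence (ADP-Glo) quantified ADP from PI5P4Kalpha turnover; ATP 5 microM final, 1 h at RT, 0.1% CHAPS and 0.28 mM EGTA in HEPES pH 7.4.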
An asterisk follows results filed as active; ! = repeats disagree; [ ] = remark or other dose. An excerpt weighted towards active compounds, which were near 5.7% of everything screened. Unless noted, calls come from the whole dose curve; as a rule, active = well fitted inhibition curve with a large enough effect; inconclusive = small, poorly fitted or top-dose-only effect; inactive = no such curve, though single readings can be large or run the other way.

How did Cc1nnc(N/N=C\c2ccc(-c3ccccc3[N+](=O)[O-])o2)n1N do in these assays?
JMJD2E inh: 2%; JMJD2A Tudor inh: inconclusive; L3MBTL1 inh: -12%; HP1b chromo inh: -8%; BAZ2B inh: 71µM*; PI5P4K alpha inh: -3

Results for Cc1cc(C)n(CCc2nc(-c3cccs3)cs2)n1 ?
JMJD2E inh: -6%; JMJD2A Tudor inh: 3%; L3MBTL1 inh: 8%; HP1b chromo inh: 51%; BAZ2B inh: 5%; PI5P4K alpha inh: 2

How did CC1=C(C)C(=O)N(c2ccccn2)C1=O do in these assays?
JMJD2E inh: -1%; JMJD2A Tudor inh: -14%; L3MBTL1 inh: 7%; HP1b chromo inh: 28%; BAZ2B inh: 3%; PI5P4K alpha inh: 4

Results for COc1ccc(-n2nnc(C(=O)Nc3ccccc3F)c2N)cc1 ?
JMJD2A Tudor inh: -6%; HP1b chromo inh: 39%; BAZ2B inh: -12%

Results for Cc1ccccc1OCCCCn1nnc2sc3c(c2c1=O)CCC(C)C3 (stereo unspecified) ?
JMJD2A Tudor inh: 55%; HP1b chromo inh: 118%; BAZ2B inh: 35%

How did N=c1nc(-c2ccccc2)n(-c2ccccc2)s1 do in these assays?
JMJD2A Tudor inh: 5.6µM*; HP1b chromo inh: inconclusive

Results for CS(=O)(=O)Nc1ccccc1C(=O)OCC(=O)N1CCC(c2ccccc2)=N1 ?
JMJD2A Tudor inh: -23%; L3MBTL1 inh: -5%; HP1b chromo inh: 31%; BAZ2B inh: -25%; PI5P4K alpha inh: 3

What do the screens show for `CCCC[C@@H]1CCCO[C@@](C(=O)NCc2ccc(C)o2)(C(F)(F)F)C1`?
JMJD2A Tudor inh: -1%; HP1b chromo inh: 38%; PI5P4K alpha inh: -54*

Results for O=C1C(=O)c2ccccc2C([O-])=C1[n+]1ccccc1 ?
JMJD2E inh: -10%; JMJD2A Tudor inh: -4%; L3MBTL1 inh: 0%; HP1b chromo inh: 20%; BAZ2B inh: -10%; PI5P4K alpha inh: 3

Results for COc1ccc(C2=CC(c3cccc(C)c3)n3nnnc3N2)cc1 (stereo unspecified) ?
JMJD2A Tudor inh: -22%; HP1b chromo inh: 78%; BAZ2B inh: 1%

Results for Cc1c(C(=O)O)sc2nc(SCC(=O)Nc3ccc(S(=O)(=O)NCCCC(=O)O)cc3)[nH]c(=O)c12 ?
JMJD2E inh: -19%; JMJD2A Tudor inh: 0%; HP1b chromo inh: 65%; BAZ2B inh: inconclusive; PI5P4K alpha inh: -70*

What do the screens show for `COc1ccc(N2Cc3cccc(C(=O)N4CCOCC4)c3C2=O)cc1`?
JMJD2E inh: -12%; JMJD2A Tudor inh: 8%; HP1b chromo inh: 29%; BAZ2B inh: 5%; PI5P4K alpha inh: -4

How did CCOc1ccccc1NC(=O)C(C)Sc1nc2c(c(=O)[nH]1)CCCC2 (stereo unspecified) do in these assays?
JMJD2A Tudor inh: -18%; HP1b chromo inh: 23%; BAZ2B inh: -34%

Results for CCc1ccc(NCc2cc3ccc(OC)cc3n(CC(=O)Nc3ccc(C(C)C)cc3)c2=O)cc1 ?
JMJD2A Tudor inh: -16%; HP1b chromo inh: 17%; BAZ2B inh: inconclusive

Results for Cn1c(N=Nc2ccccc2)nc2ccccc21 ?
JMJD2E inh: 8%; JMJD2A Tudor inh: inconclusive; L3MBTL1 inh: inconclusive; HP1b chromo inh: inconclusive; BAZ2B inh: 50µM*; PI5P4K alpha inh: -74*

Results for Cc1cccc(CN2CCN(c3ncccn3)CC2)c1 ?
JMJD2A Tudor inh: 2.8µM*; L3MBTL1 inh: 2%; HP1b chromo inh: inconclusive; BAZ2B inh: inconclusive; PI5P4K alpha inh: -1

Results for COc1cccc(C(=O)N2CCN(Cc3ccccc3[N+](=O)[O-])CC2)c1 ?
JMJD2E inh: inconclusive; JMJD2A Tudor inh: 22µM*; L3MBTL1 inh: -1%; HP1b chromo inh: inconclusive; BAZ2B inh: inconclusive; PI5P4K alpha inh: 1

How did Cc1oc(C(=O)O)cc1COc1ccc2c3c(c(=O)oc2c1C)CCC3 do in these assays?
JMJD2E inh: inconclusive; JMJD2A Tudor inh: 2%; HP1b chromo inh: 17%; BAZ2B inh: 13µM*; PI5P4K alpha inh: 3

What do the screens show for `CCOC(=O)C1=C(C)OC(=Cc2ccccc2)C1=O`?
PI5P4K alpha inh: 0

How did CCn1c(C)nc2cc(S(N)(=O)=O)ccc21 do in these assays?
JMJD2E inh: 4%; JMJD2A Tudor inh: 14µM*; L3MBTL1 inh: 17%; HP1b chromo inh: -3%; BAZ2B inh: 4%; PI5P4K alpha inh: -20

How did Cc1c(NC(=O)CSc2n[nH]c(=O)n2-c2ccccc2)c(=O)n(-c2ccccc2)n1C do in these assays?
JMJD2E inh: 2%; JMJD2A Tudor inh: 22µM*; HP1b chromo inh: inconclusive; BAZ2B inh: -7%; PI5P4K alpha inh: 4

What do the screens show for `Cc1ccc2occ(C3N[C@H](C(=O)O)CS3)c(=O)c2c1` (stereo partly specified)?
JMJD2E inh: inconclusive; JMJD2A Tudor inh: 7.9µM*; L3MBTL1 inh: -9%; HP1b chromo inh: inconclusive; BAZ2B inh: inconclusive; PI5P4K alpha inh: inconclusive

Results for COc1ccc(OC)c(NC(=O)C2=C(C)C(=O)OC23CCCCCC3)c1 ?
JMJD2A Tudor inh: -27%; HP1b chromo inh: 18%; BAZ2B inh: -2%

What do the screens show for `CN(CCOC(=O)c1ccccc1)Cc1ccccc1`?
JMJD2E inh: 3%; JMJD2A Tudor inh: 1%; L3MBTL1 inh: 10%; HP1b chromo inh: 43%; BAZ2B inh: 2%; PI5P4K alpha inh: 3

What do the screens show for `COc1ccc(Br)cc1CNC(=O)Cn1c(=O)c2cccn2c2ccc(F)cc21`?
JMJD2A Tudor inh: -14%; HP1b chromo inh: 9%; BAZ2B inh: -12%

What do the screens show for `CCOC(=O)C1=C(C)N=c2s/c(=C/c3ccco3)c(=O)n2C1c1cccc(OC)c1` (stereo unspecified)?
JMJD2E inh: -3%; JMJD2A Tudor inh: inconclusive; L3MBTL1 inh: inconclusive; HP1b chromo inh: inconclusive; BAZ2B inh: 10µM*; PI5P4K alpha inh: -23

What do the screens show for `C/C(=N\NC(=O)c1cnccn1)c1ccc([N+](=O)[O-])cc1`?
JMJD2E inh: 0%; JMJD2A Tudor inh: 22µM*; L3MBTL1 inh: -3%; HP1b chromo inh: 14%; BAZ2B inh: -4%; PI5P4K alpha inh: -1

Results for CCOc1ccc(/C=N/N(C)c2ccccc2)cc1OC ?
JMJD2E inh: -5%; JMJD2A Tudor inh: 45µM*; HP1b chromo inh: inconclusive; BAZ2B inh: 32µM*; PI5P4K alpha inh: -5

What do the screens show for `O=C(NC1CCCC1)c1ccc2c(=O)n(Cc3ccccc3)c(SCc3cccc([N+](=O)[O-])c3)nc2c1`?
JMJD2A Tudor inh: -24%; HP1b chromo inh: 17%[57 µM]; BAZ2B inh: 0%
